# Compounds with a hit are over-represented: about 5.7% of the library has one in this group of screens.
# Myeloid diff 2 = compounds promoting myeloid differentiation | ER-HoxA9 myeloid progenitors, lysozyme-GFP differentiation, flow cytometry | AID 624256 | hit rate 1% among 360,000 | calls only at 10 µM;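 active = normalized GFP-positive differentiation at or above the plate's own cutoff, the solvent-only control mean plus 3 SD; inconclusive = no clear call, values can overlap the other calls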;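 note: cells exposed to compound for four days before flow analysis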
# rCAG RNA binder = molecules binding r(CAG) RNA repeats; r(CAG) RNA repeat, TO-PRO-1 dye displacement fluorescence; inhibition, % at 3 µM; hit rate 1.3% among 370,000; AID 651821;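 active = inhibition above the plate cutoff, the mean of all test compounds on that plate plus 3 SD, cut at about 35% in these data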;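 note: 0% = DMSO alone and 100% = 100 µM mitoxantrone as full dye displacement; higher means more dye released from RNA so lower well fluorescence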
# MPTP inh = permeability transition pore inhibition. isolated mouse mitochondria, Ca2+ swelling absorbance, 30 min. inhibition, % at 10 µM. hit rate 1.4% among 360,000. AID 602449;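 active = inhibition of 50% or more, scaled per plate between neutral and stimulator controls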;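 note: 0% = DMSO wells given calcium and 100% = 1 mM EGTA wells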
# FAS TE block = FAS thioesterase (human) inhibition; inhibition, % at 15 µM; hit rate 0.67% among 360,000; P49327; recombinant FAS-TE, OMFH fluorogenic substrate, fluorescence endpoint;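 active = compounds whose normalised, plate-corrected inhibition of enzyme fluorescence in the single-dose primary screen is 50% or more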;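 note: 0% = DMSO with enzyme and 100% = substrate without enzyme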
# NR3A LBD binder = modulates the human NR3A ligand-binding domain | NR3A LBD differential scanning fluorimetry, Tm shift; 0% = protein alone, 100% = glycine-bound protein | Tm shift relative to glycine control, % at 25 µM | hit rate 2.5% among 340,000;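 active = melting temperature shift of at least 10% of the positive control shift, at one fixed dose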
# Numbers without * were called inactive; i = inactive; ? = inconclusive; / = no result shown; + = active, no number.
SMILES,Myeloid diff 2,rCAG RNA binder,MPTP inh,FAS TE block,NR3A LBD binder
OC(CNCc1ccccc1)c1ccc(Cl)cc1 (stereo not drawn),i,-1,0,-4,3
NC(N)=N/N=C/c1ccc(N2CCOCC2)cc1,+,3,0,-6,0
Cc1ccsc1/C=C1\C(=O)NC(=S)N(C)C1=O,i,9,9,-6,-3
C/C(=N\N1CCCCCC1)c1c(O)n(-c2ccc(C)cc2)c(=O)[nH]c1=O,i,-7,-1,-6,-2
CCOC(=O)[C@]12Cc3cc(OC)ccc3[C@H]1N(CC(=O)OC)C(=O)c1cc(OC)ccc12,i,0,-3,12,/
CC(C)C[C@H]1N=C(c2ccccc2)c2ccccc2N(CC(=O)NC(C)(C)C)C1=O,/,2,/,/,/
CC(C)CNC(=O)c1c(N)n(Cc2ccc3c(c2)OCO3)c2nc3ccccc3nc12,i,3,3,23,22*
COC1C(O)C(C)OC(OC2C(Oc3cccc4c(O)c5c(=O)oc6ccc(C)c7c(=O)oc(c34)c5c67)OC(C)C(O)C2O)C1O (stereo not drawn),+,6,-2,0,2
CN1CCN(c2ccc(Cl)cc2N)CC1,i,-1,0,-3,1
O=C1NC(=O)N(c2ccc3c(c2)OCO3)C(=O)/C1=C/c1ccc(N2CCCC2)o1,+,-39,0,-10,-1
c1ccc(N2[C@@H]3CC[C@H]2c2ccccc2C3)cc1,i,4,-2,3,/
COc1cc(Br)cc(CN2CCN(C)CC2)c1O,i,/,0,-9,11*
CCN(CC)C(=O)Cn1cc(/C=C2\C(=O)NC(=O)N(c3ccccc3F)C2=O)c2ccccc21,+,2,1,-2,0
O=C(OCc1ccccc1)N1CCC2CC1c1cc(N3Cc4ccccc4-n4nncc4C3)ccc12 (stereo not drawn),i,11,-1,28,/
COc1cc(/C=C2\C(=O)NC(=O)N(c3ccccc3)C2=O)c([N+](=O)[O-])cc1OC,i,3,1,-4,-5
CCCCc1ccc(C(=O)O)nc1,+,2,-2,-3,-1
CC/C(=N\N1CCCCCC1)c1c(O)n(-c2ccc(C)cc2)c(=O)[nH]c1=O,i,2,0,-6,21*
CCCC[C@@H](C)C[C@@H](C)C(=O)N(C)[C@@H](CC(C)C)C(=O)N[C@H](C(=O)N(C)[C@H](C(=O)N1C[C@@H](O)C[C@H]1C(=O)N1C(=O)C=C[C@@H]1C)C(C)C)C(C)OC(C)=O (stereo partly drawn),?,/,0,1,6
COc1ccc2c(c1OC)C(=O)OC2c1c(O)n(Cc2ccc(F)cc2)c(=O)[nH]c1=O (stereo not drawn),i,22,-2,-6,12*
CN1C(=O)c2ccccc2NC(=O)C1Cc1ccccc1 (stereo not drawn),i,-2,-1,-4,-3
CCOC(=O)c1cc2ccccc2n1C1CCN(Cc2ccccc2)CC1,i,2,3,15,/
c1ccc(-c2nc3ccccc3nc2-c2ccc(CN3CCC(n4nnc5ccccc54)CC3)cc2)cc1,/,9,/,/,/
COc1cc(/C=C/c2nc3ccccc3c(=O)n2-c2ccc(O)cc2)ccc1O,+,16,2,1,-3
O=[N+]([O-])c1cccc(NP(=O)(N2CC2)N2CC2)c1,i,1,-1,-7,0
CC1([N+](=O)[O-])COP(=O)(Nc2cccc(Br)c2)OC1 (stereo not drawn),+,0,0,-3,0
SMILES,Myeloid diff 2,rCAG RNA binder,MPTP inh,FAS TE block,NR3A LBD binder
Cc1ccc(O)c(C(=O)c2cc(C(=O)NCCC(C)C)c(=O)n(CCC(C)C)c2)c1,i,0,2,16,-6
C1=C(CCNCc2ccccc2)CCCC1,i,0,-1,-3,11*
CC(C)CCn1c(N)c(C(=O)NCc2cccs2)c2nc3ccccc3nc21,i,/,4,28,18*
CCC1(c2ccccc2)C(=O)NC(=S)NC1=O,i,0,-1,-1,11*
CN1C(=O)/C(=C/c2ccc(Cl)s2)C(=O)NC1=S,+,6,16,-4,0
CCOC(=O)C(O)(c1ccc(N(C)C(=O)c2ccc(Cl)c(Cl)c2)cc1)C(F)(F)F (stereo not drawn),i,-8,-1,27,-8
CCC(COC(=O)NC)NC(=O)Oc1cccc(C)c1 (stereo not drawn),i,3,-2,3,-1
COc1ccc(OC(=O)N(C)C[C@H]2OCc3cnnn3CCCC(=O)N([C@@H](C)CO)C[C@@H]2C)cc1,/,0,/,/,/
Cc1cccc(C)c1-n1nnnc1C(c1cccs1)N1CCC(n2c(=O)[nH]c3ccccc32)CC1 (stereo not drawn),i,6,0,36,/
Cc1ccc(-[n+]2c(Cc3nn(-c4ccccc4)c(C)[n+]3-c3ccc(C)cc3)nn(-c3ccccc3)c2C)cc1,i,9,0,-2,/
CCC1(c2ccccc2)C(=O)NC(=O)NC1=O,/,2,1,-1,0
CCN1CCN(c2cc(N3CCCC3)c([N+](=O)[O-])cc2F)CC1,i,-2,8,-5,3
CCOC(=O)C(O)(c1ccc(NC(=O)c2ccc(Cl)c(Cl)c2)cc1)C(F)(F)F (stereo not drawn),i,-2,36,27,11*
CC(=O)C1CCC2C3CCC4CC(O)CCC4(C)C3CCC12C (stereo not drawn),i,-1,0,15,14*
C/C(=N\NC(=O)c1ccccc1O)c1c(O)n(Cc2ccccc2)c(=O)[nH]c1=O,i,86*,2,25,8
COc1cc(/C=C2\C(=O)NC(=O)N(c3ccccc3)C2=O)cc(OC)c1O,i,-4,3,-6,11*
O=C1NCCCCC1(Cl)Cl,i,-1,0,-7,2
CCOc1cc2c(cc1OCC)-n1cccc1C(c1cccc(F)c1F)NC2 (stereo not drawn),i,-7,0,10,10*
CC(C)(C)c1ccc(O)c(N=Cc2c(O)ccc3ccccc23)c1,+,6,50,3,1
CC1=NN=C(c2ccc(N)cc2)c2cc3c(cc2C1)OCO3,i,9,-4,-2,1
NC(Cc1ccc(Cl)cc1)c1csc(Nc2ncccn2)n1 (stereo not drawn),+,20,1,-9,/
COc1c(C)cc(C(=O)C2CCCN(Cc3ccccn3)C2)cc1C (stereo not drawn),i,-7,0,-14,0
CC(C)OC(=O)C1C(c2ccc(I)cc2)CC2CCC1N2C (stereo not drawn),/,6,/,/,/
CC1CCC2C(C)C(=O)OC3OC4(C)CCC1C32OO4 (stereo not drawn),+,3,0,0,-1
Cc1ccc2c(c1)N(CCC(=O)N1CCC3(CC1)OCCO3)C(=O)CO2,+,-3,0,-6,-3

# Screening data (PubChem BioAssay)
